Rows were chosen to be rich in hits. Some 2.7% of all compounds tested hit in one or more screens of this group.
PAFAH1B3 inh = inhibitors of human PAFAH1B3. Q15102. recombinant PAFAH1B3, FP-rhodamine probe, fluorescence polarization. inhibition, % at 3.39 µM. 340,000 tested, 0.28% active. AID 492972;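 active = inhibition above the screen-wide average of all tested compounds plus 3 SD, cut at about 25% in these data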;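 note: 0% = enzyme with DMSO only and 100% = wells lacking PAFAH1B3 protein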
Target sequence (Q15102 whole entry, looked up): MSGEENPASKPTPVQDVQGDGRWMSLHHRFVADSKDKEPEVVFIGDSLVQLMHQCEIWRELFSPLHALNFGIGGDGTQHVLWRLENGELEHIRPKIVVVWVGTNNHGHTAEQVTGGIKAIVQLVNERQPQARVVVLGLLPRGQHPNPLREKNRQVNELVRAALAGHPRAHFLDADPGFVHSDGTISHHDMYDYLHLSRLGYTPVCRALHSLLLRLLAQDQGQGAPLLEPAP
TCR-CD3 inh = inhibitors of human TCR-CD3 interaction | 360,000 tested, 0.37% active | TAMRA-labeled TCR probe fluorescence, biochemical | AID 651800 | inhibition, % at 9.4 µM;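 note: recombinant mutant TCR 2C K166C tagged with TAMRA read by polarization; 0% = receptor in buffer alone and 100% = receptor with positive control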
PAFAH1B2 inh = blocks human PAF acetylhydrolase 1b catalytic subunit 2 | P68402 | recombinant PAFAH1B2, FP-rhodamine activity probe, fluorescence polarization | inhibition, % at 3.39 µM | 340,000 tested, 1.2% active | AID 492953;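 active = inhibition above the mean of all tested compounds plus 3 SD, cut at about 24% in these data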;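 note: 0% = enzyme with DMSO and 100% = wells lacking PAFAH1B2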
Target sequence (P68402 whole entry, looked up): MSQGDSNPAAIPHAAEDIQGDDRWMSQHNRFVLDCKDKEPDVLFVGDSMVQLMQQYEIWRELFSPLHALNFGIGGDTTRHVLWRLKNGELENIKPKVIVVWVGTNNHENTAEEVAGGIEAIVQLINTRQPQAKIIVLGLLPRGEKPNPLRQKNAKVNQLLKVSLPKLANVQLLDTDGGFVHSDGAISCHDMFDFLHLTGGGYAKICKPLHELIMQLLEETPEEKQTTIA
pPAFAH FP inh = inhibitors of human plasma PAF acetylhydrolase (pPAFAH); Q13093; recombinant pPAFAH, FP-rhodamine probe fluorescence polarization; inhibition, % at 3.39 µM; 330,000 tested, 1.5% active;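 active = inhibition above the mean inhibition across the screen plus 3 SD, cut at about 25% in these data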;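 note: inhibitors block binding of the rhodamine activity-based probe so polarization drops; 0% = enzyme with DMSO and 100% = wells lacking pPAFAH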
PAFAH2 FP inh = PAFAH2 (human) inhibition; Q99487; recombinant PAFAH2, FP-rhodamine activity probe, fluorescence polarization; inhibition, % at 3.39 µM; 340,000 tested, 0.99% active; AID 492956;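 active = inhibition above the mean over all tested compounds plus 3 SD, cut at about 30% in these data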;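 note: inhibitors block probe labeling of enzyme so polarization drops; 0% = enzyme with DMSO and 100% = wells lacking PAFAH2 protein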
BSA probe FL = interferes with TAMRA-BSA probe, flagging TCR-CD3 hits; inhibition, % at 9.4 µM; AID 652035; TAMRA-labeled BSA probe fluorescence counterscreen; 1,200 tested, 10% active; shares compounds with TCR-CD3 inh; in the data active = inhibition above about 23%;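 note: 0% = buffer low control and 100% = reference high control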
TCR-CD3 inh conf = confirmation of human TCR-CD3 interaction inhibitors. shares compounds with TCR-CD3 inh. AID 652036. TAMRA-labeled TCR probe fluorescence binding assay. inhibition, % at 9.4 µM. 1,200 tested, 48% active
Active calls of the source: *; · = no result shown. Cut-off read from the data, not from the text of the source, unless noted: active = inhibition above about 19%; inactive = the rest.

SMILES	PAFAH1B3 inh	TCR-CD3 inh	PAFAH1B2 inh	pPAFAH FP inh	PAFAH2 FP inh	BSA probe FL	TCR-CD3 inh conf
O=C(CCc1nnc2ccc(NCc3ccco3)nn12)Nc1cccc(F)c1	0	2	1	12	8	·	·
Cc1ccccc1NC(=O)CSc1nnc(C)c(=O)[nH]1	7	8	-2	-5	11	·	·
Cc1ccsc1C(=O)OCC(=O)Nc1nnc(-c2ccccc2)o1	7	3	5	-10	3	·	·
CC1(OC(=O)c2cccs2)C(=O)C=C2C=C(C3CC3)OC=C2C1=O (stereo unspecified)	-2	17	4	17	7	·	·
CCCN(CC(=O)Nc1ccccc1OC)CC(=O)c1c(N)n(Cc2ccccc2)c(=O)n(C)c1=O	7	-7	4	·	-2	·	·
CSc1ccc(/C=C/C(=O)OCC(=O)NC2CCCCCC2)cc1	·	-6	·	·	·	·	·
COC(=O)c1ccc(COC(=O)C2CCN(S(=O)(=O)c3ccccc3C(=O)OC)CC2)cc1	2	2	-1	1	2	·	·
Cc1cc(S(=O)(=O)Nc2c(NC3CCCCC3)c3ccccc3oc2=O)ccc1F	8	19*	4	0	-1	4	3
COC(=O)c1ccc(OC(=O)N2CCOCC2)cc1	-2	-2	4	21	11	·	·
CCCCn1nnnc1SCC(=O)N1CCCC1	11	21*	4	2	1	4	3
O=C(N[C@H](Cc1ccccc1)C(=O)NCCCN1CCCC1=O)[C@H]1O[C@@H](n2ccc(=O)[nH]c2=O)[C@H](O)[C@@H]1O	·	1	·	·	·	·	·
Cc1ccc(OCC(=O)Nc2ccc(S(=O)(=O)NC3=NCCCCC3)cc2)cc1	·	0	·	·	·	·	·
Cc1ccccc1-c1cc2nc(-c3ccc([N+](=O)[O-])cc3)cc(=O)n2[nH]1	10	3	4	2	10	·	·
Cc1ccccc1CSCCNC(=O)CCSc1ccccc1	2	-1	18	4	1	·	·
COC(=O)c1c(C)[nH]c(O)c1C=Nc1ccc(C#N)cc1	13	41*	4	8	-7	2	6
Cn1c(=O)c(C(=O)NNC(=O)c2cccc(Cl)c2)c(O)c2ccccc21	0	22*	-1	3	-2	-4	15
COc1ccc(C(=O)NNC(=S)NC(=O)c2ccc(Br)o2)cc1OC	10	20*	1	5	-1	-5	25*
CC(=O)Nc1ccc2c(O)cc(S(=O)(=O)O)cc2c1	12	-1	7	·	-2	·	·
O=C(CSc1nc2ccccc2c(=O)n1-c1ccc(F)c(Cl)c1)Nc1cccc(S(=O)(=O)N2CCOCC2)c1	-19	22*	-17	0	-35	7	19*
Nc1ccc2nc3c(=O)n(C4CCCCC4)c(=O)[nH]c3nc2c1	9	24*	6	26*	20	28*	27*
O=C1C2Sc3[nH]c(=O)sc3C(c3cc([N+](=O)[O-])ccc3O)C2C(=O)N1c1ccccc1 (stereo unspecified)	6	6	6	14	13	·	·
C=CCNC(=S)NNC(=O)c1cccn(Cc2ccc(Cl)cc2)c1=O	9	36*	4	-3	-8	-7	18
O=C(NNC(=O)c1cc(-c2ccncc2)nc2ccccc12)c1ccccc1O	15	28*	7	8	0	-10	21*
O=C(N/N=C/c1cc2c3c(c1O)CCCN3CCC2)c1ccccc1O	18	69*	12	·	15	31*	68*
O=C1C=C(NCCc2cc(Br)c(O)c(Br)c2)C(=O)c2ncccc21	68*	26*	28*	·	37*	-6	25*
SMILES	PAFAH1B3 inh	TCR-CD3 inh	PAFAH1B2 inh	pPAFAH FP inh	PAFAH2 FP inh	BSA probe FL	TCR-CD3 inh conf
CN=c1c([N+](=O)[O-])nn(-c2ccc3c(c2)OCCO3)n1O	19	64*	1	3	-7	0	2
Nc1ncnc2c1CN(Cc1ccccc1)CC2	3	77*	4	·	-4	4	4
O=C(O)CCCCCn1c(SCC(=O)c2ccc(O)c(O)c2)nc2ccsc2c1=O	22	25*	8	21	15	-6	25*
CN(C)CCCN(Cc1ccccc1)C(=S)Nc1ccc(OC(F)F)cc1	-6	5	2	3	-4	·	·
CN1CCN(C(=O)C[C@@H]2C=C[C@H](NS(=O)(=O)c3cccc(F)c3)[C@@H](CO)O2)CC1	·	1	·	·	·	·	·
CCOc1ccccc1NC(=O)CN(C)S(=O)(=O)c1ccc2[nH]c(=O)oc2c1	14	7	5	0	4	·	·
CCCCc1c(-c2ccccc2OC)ncn1Cc1ccccc1Cl	·	9	·	·	·	·	·
COc1ccc(CNC(=O)COC(=O)/C=C/c2ccco2)cc1	0	1	-4	5	4	·	·
O=C(Nc1ncc(S(=O)(=O)c2ccc([N+](=O)[O-])cc2)s1)c1cccc2ccccc12	1	1	-3	7	1	·	·
C#CCn1c(=NC(=O)c2ccc(S(=O)(=O)N3CCCc4ccccc43)cc2)sc2cc(S(N)(=O)=O)ccc21	-92	21*	-45	-23	-102	19	23*
COc1ccc2cc(C(=O)NCc3ccccc3)c(=Nc3ccc(C(=O)O)cc3)oc2c1	7	-7	3	1	25	·	·
CC1=NN(C(=O)CSCc2ccccc2)C(O)(c2ccc(Cl)cc2)C1 (stereo unspecified)	15	20*	7	4	5	-6	7
COC(=O)C1=C(C)N(Cc2cccc(C(F)(F)F)c2)C(=NCc2ccc(C(F)(F)F)cc2)NC1c1ccccc1C(F)(F)F (stereo unspecified)	·	6	·	·	·	·	·
COc1ccc(S(=O)(=O)O)cc1P(=O)(c1ccccc1)c1ccccc1	1	5	3	6	20	·	·
O=C(CN1C(=O)C2CCCCC2C1=O)Nc1cc(C(F)(F)F)ccc1N1CCCC1 (stereo unspecified)	6	-3	6	8	17	·	·
NC(=O)CCC1NC(=S)N(Cc2ccccc2)C1=O (stereo unspecified)	6	34*	0	-2	-1	13	45*
CCOc1ccc(NS(=O)(=O)c2ccc(C(=O)NNC(=O)c3ccccc3O)cc2)cc1	1	23*	3	26*	-1	-9	23*
Cc1cccc(/C=N\NC(=O)c2ccc(Cl)cc2)c1O	4	34*	5	5	10	-10	22*
O=S(=O)(Nc1cccc2ncccc12)c1cccc(C(F)(F)F)c1	4	20*	2	2	1	3	8
CC(C)(C)OC(=O)N1CCC(C(=O)Nc2cccc(C(=O)N3CCOCC3)c2)CC1	10	-2	3	3	7	·	·
O=C(O)c1ccccc1N/N=C/C1=C(N2CCOCC2)C(=C\c2ccccc2)/CC1	6	20*	7	20	22	-10	-2
CS(=O)(=O)Nc1ccc(-c2n[nH]c(=S)n2-c2ccccc2)cc1	-1	37*	-2	-3	6	3	0

Screening results as filed in PubChem BioAssay.
